We go through one compound from PubChem BioAssay AID2283193 (EPA ToxCast).

The assay deals with human Protein Kinase C, zeta (PKCz), PRKCZ (gene 5590) (UniProt Q05513). The assay is described as follows: NVS_ENZ_hPKCz: NovaScreen (NVS) Enzymatic Assay for human Protein Kinase C, zeta (PKCz). How it is done: NVS_ENZ_hPKCz is a biochemical, single-readout assay that uses extracted gene-proteins in a cell-free assay. Measurements were taken 1 hour after chemical dosing in a 384-well plate.NVS_ENZ_hPKCz is one of one assay component(s) measured or calculated from the NVS_ENZ_hPKCz assay. It is designed to make measurements of enzyme activity, a form of enzyme reporter, as detected with fluorescence intensity signals by Fluorescence and electrophoretic mobility shift technology.Data from the assay component NVS_ENZ_hPKCz was analyzed into 1 assay endpoint. This assay endpoint, NVS_ENZ_hPKCz, was analyzed in the positive analysis fitting direction relative to DMSO as the negative control and baseline of activity. Using a type of enzyme reporter, loss-of-signal activity can be used to understand changes in the enzymatic activity as they relate to the gene PRKCZ. Furthermore, this assay endpoint can be referred to as a primary readout, because this assay has produced multiple assay endpoints where this one serves a enzymatic activity function. To generalize the intended target to other relatable targets, this assay endpoint is annotated to the kinase intended target family, where the subfamily is serine/threonine kinase. […]
Chain of human Protein Kinase C, zeta (PKCz), PRKCZ (gene 5590) (Q05513 whole entry, looked up): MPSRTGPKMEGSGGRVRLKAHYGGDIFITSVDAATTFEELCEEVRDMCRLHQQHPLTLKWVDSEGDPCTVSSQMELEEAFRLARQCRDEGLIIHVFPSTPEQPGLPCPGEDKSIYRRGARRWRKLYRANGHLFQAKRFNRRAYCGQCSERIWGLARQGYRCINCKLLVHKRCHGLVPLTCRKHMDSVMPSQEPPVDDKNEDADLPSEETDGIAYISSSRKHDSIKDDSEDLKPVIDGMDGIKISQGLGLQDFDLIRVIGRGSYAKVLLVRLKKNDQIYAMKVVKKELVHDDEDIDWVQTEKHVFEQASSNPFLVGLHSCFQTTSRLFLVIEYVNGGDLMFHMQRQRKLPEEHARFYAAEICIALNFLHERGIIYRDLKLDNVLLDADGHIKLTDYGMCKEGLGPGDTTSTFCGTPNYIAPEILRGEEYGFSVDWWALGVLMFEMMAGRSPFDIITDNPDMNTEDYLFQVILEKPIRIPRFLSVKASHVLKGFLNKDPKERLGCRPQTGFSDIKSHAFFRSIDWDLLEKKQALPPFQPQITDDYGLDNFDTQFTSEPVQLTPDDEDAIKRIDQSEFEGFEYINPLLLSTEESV

Results filed as inconclusive are left out. Activity calls are given as the source filed them. The calls were made as follows: active = hit-call score of the fitted dose curve at least 0.9, where 1 is the maximum; inconclusive = response in the unintended direction; inactive = score below 0.9.

For `CCCCC(CC)COC(=O)c1ccccc1C(=O)O` (stereo unspecified), the compound was called inactive.
